experiment: Plasmodium falciparum growth inhibition, primary screen, strain 3D7, DAPI fluorescence, 100 nL (AID 1184);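 also: parasites grown inside human red blood cells in medium with human serum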; conditions: P. falciparum 3D7 growth, 3 d, higher = more signal

Structure (SMILES) | z-score
COC(=O)CC=C[C@@H](C)[C@@H](C=NO[C@@H](C)c1cc(-c2c(C)cc(C)cc2C)no1)NS(=O)(=O)c1ccc(C)cc1 | -0.842
CON=CC[C@@H]1C=C[C@H](OC(C)=O)[C@@H](COC(C)=O)O1 | 1.2
COC(=O)CC=C[C@@H](C)[C@@H](C=NO[C@@H]1O[C@H](COC(C)=O)[C@@H](OC(C)=O)[C@H](OC(C)=O)[C@H]1OC(C)=O)NS(=O)(=O)c1ccc(C)cc1 | -0.0818
CCOC(=O)[C@H](CC(C)C)NC(=O)CCC1CC(OC(=O)NCc2ccc3c(c2)OCO3)CC2(CCCC(COC(=O)NCC(c3ccccc3)c3ccccc3)O2)O1 (stereo partly specified) | -0.11
Cc1ccc(S(=O)(=O)N[C@@H]2COC(=O)[C@@H](C)COC(=O)CC=C[C@H]2C)cc1 | 0.393
CC(C)(C)N1C(=O)[C@H]2[C@H]3[C@H](O)[C@H](O)CC(=NO[C@@H]4O[C@H](CO)[C@@H](O)[C@H](O)[C@H]4O)[C@H]3CC[C@H]2C1=O | -1.62
O=C1C[C@@H](O)[C@@H](O)[C@@H]2[C@@H]3C(=O)N(Cc4ccccc4)C(=O)[C@@H]3CC[C@@H]12 | 0.328
CC(C)=CCCC(C)=CCON=C1C[C@@H](O)[C@@H](O)[C@@H]2[C@@H]3C(=O)N(c4cccc(Oc5ccccc5)c4)C(=O)[C@@H]3CC[C@@H]12 | -1.58
CO[C@H]1COC(=O)[C@@H](C)COC(=O)[C@H](COCc2ccccc2)NC(=O)CC=C[C@H]1C | -0.386
C[n+]1ccc(-c2ccc(CO)cc2)cc1 | 1.09
CCCNC(=O)OC[C@H]1O[C@H](CCON=C(C)CCC(=O)OC[C@H]2O[C@H](c3ccccc3)C=C[C@@H]2Oc2ccc(OC)cc2)C=C[C@@H]1Oc1ccc(OC)cc1 | -0.935
COC(=O)[C@H](C)NC(=O)CCC1CC(OC(=O)NCc2ccc3c(c2)OCO3)CC2(CCCC(COC(=O)NCC(c3ccccc3)c3ccccc3)O2)O1 (stereo partly specified) | -1.77
COC(=O)[C@H](C)NC(=O)CCC1CC(OC(=O)NCc2cccc3ccccc23)CC2(CCCC(COC(=O)NCC(c3ccccc3)c3ccccc3)O2)O1 (stereo partly specified) | -1.87
O=C1OCCC=C1C(O)CCc1ccccc1 (stereo unspecified) | -0.542
COC(=O)[C@H](C)NC(=O)CCC1CC(OC(=O)NCc2ccc3c(c2)OCO3)CC2(CCCC(COC(=O)NCc3cccc(C(F)(F)F)c3)O2)O1 (stereo partly specified) | -2.06
CO[C@H]1COC(=O)[C@H](C)NC(=O)CC=C[C@@H](C)[C@H](OC)COC(=O)[C@@H](OCc2ccccc2)C=C[C@@H]1C | 0.112
C#CCCCON=C1C[C@@H](O)[C@@H](O)[C@@H]2[C@@H]3C(=O)N(c4ccc(F)cc4F)C(=O)[C@@H]3CC[C@H]12 | -0.0103
CCC=CCCC(OC(=O)c1ccc(Br)cc1)C1=CCCCC1=O (stereo unspecified) | -0.713

Structure (SMILES) | z-score
C[C@@H](c1ccccc1)N1C(=O)[C@H]2[C@H]3[C@H](O)[C@H](O)CC(=O)[C@H]3CC[C@H]2C1=O | 0.676
CCOC(=O)[C@H](CC(C)C)NC(=O)CCC1CC(OC(=O)NCc2cccc3ccccc23)CC2(CCCC(COC(=O)NCCc3ccc(Cl)cc3)O2)O1 (stereo partly specified) | -1.61
C#CCCCON=C1C[C@@H](O)[C@@H](O)[C@@H]2[C@@H]3C(=O)N(C(C)(C)C)C(=O)[C@@H]3CC[C@@H]12 | -0.315
CC(C)CON=C1C[C@@H](O)[C@@H](O)[C@@H]2[C@@H]3C(=O)N(Cc4ccc5c(c4)OCO5)C(=O)[C@@H]3CC[C@H]12 | -0.613
Cc1ccc(S(=O)(=O)N[C@H]2COC(=O)CC=C[C@@H](C)COC(=O)CC=C[C@@H]2C)cc1 | 0.641
Cc1cc2c(nc1C)CCCCN2CC(C)ON=C[C@@H](C)[C@H](OCc1ccccc1)C(C)C (stereo partly specified) | -0.109
C[C@@H]1CC[C@H]2C(=O)O[C@@H](COc3ccc(C(C)(C)C)cc3)CN2[C@@H]1c1ccc(Br)cc1 | 0.093
CCOC(=O)[C@H](CC(C)C)NC(=O)CCC1CC(OC(=O)NCc2cccc3ccccc23)CC2(CCCC(COC(=O)NCc3ccncc3)O2)O1 (stereo partly specified) | -0.652
C#CCCCON=C1C[C@@H](O)[C@@H](O)[C@@H]2[C@@H]3C(=O)N(Cc4ccccc4)C(=O)[C@@H]3CC[C@@H]12 | 0.542
COC(=O)NCC=Cc1nc(CCCO)co1 | 0.316
CC(C)=NOC[C@@H](C)[C@H](OCc1ccccc1)C(C)C | -0.89
CO[C@H]1COC(=O)CC=C[C@@H](C)[C@H](NS(=O)(=O)c2ccc(C)cc2)COC(=O)CCC[C@@H]1C | 1.19
COc1ccc(O[C@H]2C=C[C@@H](c3ccccc3)O[C@@H]2COC(=O)CCC(C)=NO[C@@H]2O[C@H](COC(C)=O)[C@@H](OC(C)=O)[C@H](OC(C)=O)[C@H]2OC(C)=O)cc1 | -0.0102
CCOC(=O)CCN1C(=O)[C@H]2[C@H]3[C@H](O)[C@H](O)CC(=NOCc4ccccc4)[C@H]3CC[C@H]2C1=O | 0.172
COCOc1ccc(Br)cc1C(=O)[C@@H]1O[C@H]1c1cccc(OC)c1 | 0.194
CC(C)CON=C1C[C@@H](O)[C@@H](O)[C@@H]2[C@@H]3C(=O)N(C4CCCCC4)C(=O)[C@@H]3CC[C@@H]12 | -0.398
CO[C@H]1COC(=O)CC=C[C@@H](C)[C@H](OC)COC(=O)[C@@H]2CCCN2C(=O)CC=C[C@@H]1C | 0.095
CCOC(=O)[C@H](Cc1ccccc1)NC(=O)CCC1CC(OC(=O)NCc2ccc3c(c2)OCO3)CC2(CCCC(COC(=O)NCCc3ccccc3OC)O2)O1 (stereo partly specified) | -1.78

— PubChem BioAssay
